Experimental data taken from PubChem BioAssay (Tox21).
Several values for one entry are separate records, joined by “and”; a condition that tells them apart may be missing. Equal values may be shown once. Results filed as inconclusive are left out. Entries that show only a call come without a potency. Activity calls are given as the source filed them. Unless noted, calls come from the whole dose curve; as a rule, active = well fitted curve in the direction sought with a large enough effect in the repeat runs; inconclusive = weak or mixed curves; inactive = no such curve, though single readings can be large; an effect the other way counts as inactive or inconclusive.

Assays:
[1] = qHTS assay for small molecule agonists of the p53 signaling pathway (AID 651631; calls by dose curve; note: nearly all actives have a fitted effect of over 15% in size; note: potency is the fitted concentration of half-maximal effect)
In short: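 We treat p53RE-bla HCT-116 cells with compounds for 16 h at 37 °C, add LiveBLAzer B/G FRET substrate for 2 h at room temperature, and measure fluorescence intensity.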

[2] = qHTS assay for small molecules that induce genotoxicity in human embryonic kidney cells expressing luciferase-tagged ATAD5 (AID 651632); note: nearly all actives have a fitted effect of over 15% in size; note: potency is the fitted concentration of half-maximal effect
In short: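 A rise in luciferase signal from ATAD5-tagged HEK293T cells marks genetic stress. Cells were exposed to compounds for 16 hr at 37C, 5% CO2, then luciferase was quantified after a 30 min room-temperature incubation with Amplite.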

[3] = qHTS assay for small molecule agonists of the p53 signaling pathway - cell viability (AID 651633; calls by dose curve; note: nearly all actives have a fitted effect of over 30% in size; note: potency is the fitted concentration of half-maximal effect)
In short: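 Viability counter-read: CellTiter-Glo luminescence (30 min, room temperature) in the same p53RE-bla plates. These plates had been exposed to compounds for 16 h at 37 C.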

[4] = qHTS assay for small molecules that induce genotoxicity in human embryonic kidney cells expressing luciferase-tagged ATAD5 - cell viability (AID 651634; calls by dose curve; note: nearly all actives have a fitted effect of over 25% in size)
In short: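 Cytotoxicity counter-readout: after 15.5 hr compound treatment at 37C, live-cell protease activity in ATAD5-luciferase HEK293T cells measured by CellTiter-Fluor fluorescence, 30 min development at 37C.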

[5] = qHTS assay for small molecule disruptors of the mitochondrial membrane potential - cell viability (AID 720634; calls by dose curve;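 note: human HepG2 liver cancer cells; series mostly up to about 83 µM; nearly all actives have a fitted effect of over 20% in size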)
In short: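 Cytotoxicity was quantified from ATP content by CellTiter-Glo luminescence in the same wells as the MMP dye read-out. HepG2 (2,000 cells/well) were plated overnight and exposed to compounds for 1 hr at 37 C.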

[6] = qHTS assay to test for compound auto fluorescence at 590 nm (red) in HepG2 cells (AID 720674)
In short: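 1 hr compound incubation on HepG2 cells, 37 C, 5% CO2; plate read ex 540 nm / em 590 nm; intensities reported as Rose Bengal sodium equivalents.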

[7] = qHTS assay to test for compound auto fluorescence at 535 nm (green) in HepG2 cells (AID 720675)
[8] = qHTS assay to test for compound auto fluorescence at 460 nm (blue) in HEK293 cells (AID 720678)
In short: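 Measured: blue fluorescence (Ex 405/Em 460 nm) of compound-treated HEK293 cells, incubated overnight at 37C with 5% CO2 and scaled to triamterene equivalents.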

[9] = qHTS assay to test for compound auto fluorescence at 535 nm (green) in HEK293 cells (AID 720680)
[10] = qHTS assay to test for compound auto fluorescence at 460 nm (blue) in HEK293 cell free culture (AID 720681)
In short: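 Blue fluorescence (Ex 405/Em 460 nm, triamterene-equivalent) was read immediately after pin transfer of compound or DMSO into medium (DMEM, 10% FBS) without cells.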

[11] = qHTS assay to test for compound auto fluorescence at 535 nm (green) in HEK293 cell free culture (AID 720682)
In short: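 Green-channel intensity (Ex/Em 485/535 nm) was recorded from compound-treated wells containing only DMEM with 10% FBS. Fluorescein provided the equivalency standard.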

[12] = qHTS assay to test for compound auto fluorescence at 590 nm (red) in HEK293 cell free culture (AID 720683)
In short: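 Red-channel autofluorescence of compounds in culture medium (DMEM, 10% FBS), no cells, measured at 540/590 nm. Rose Bengal sodium is the reference fluorophore for equivalence.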

[13] = qHTS assay to test for compound auto fluorescence at 590 nm (red) in HepG2 cell free culture (AID 720684)
In short: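 Cell-free; medium MEM + 10% FBS; compound or DMSO added by pintool; read Ex 540/Em 590 nm; Rose Bengal sodium as red reference fluorophore.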

[14] = qHTS assay to test for compound auto fluorescence at 535 nm (green) in HepG2 cell free culture (AID 720686)
[15] = qHTS assay to test for compound auto fluorescence at 460 nm (blue) in HepG2 cells (AID 720687)
In short: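 Blue-channel autofluorescence (Ex/Em 405/460 nm, triamterene-equivalent) was measured after 1 hr compound exposure at 37 C, 5% CO2. Cells were HepG2, plated overnight at 37 C in MEM plus 10% FBS.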

[16] = qHTS assay for small molecule disruptors of the mitochondrial membrane potential (AID 720635); note: potency is the fitted concentration of half-maximal effect
In short: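 Mitochondrial membrane potential tracked with Mito-MPS dye, red aggregates (ex 540/em 590 nm) against green monomers (ex 490/em 535 nm). Compound treatment 1 hr at 37C, dye 30 min in HepG2.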

[17] = qHTS assay to test for compound auto fluorescence at 590 nm (red) in HEK293 cells (AID 720679)
In short: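 Using HEK293 cells at 2,000 per well, the screen added 23 nL of each compound after cell attachment and incubated overnight (37C, 5% CO2). The plate reader then captured red-label fluorescence, Ex/Em 540/590nm.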

[18] = qHTS assay to test for compound auto fluorescence at 460 nm (blue) in HepG2 cell free culture (AID 720685)
In short: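 Cell-free plates of MEM plus 10% FBS received 23 nL compound or DMSO vehicle; blue-channel (405/460 nm) intensity scored against triamterene as reference fluorophore.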

[19] = target: Glucocorticoid receptor (Homo sapiens) (UniProt P04150); assay: qHTS assay to identify small molecule antagonists of the glucocorticoid receptor (GR) signaling pathway (AID 720692; active = well fitted inhibition curve with a large enough effect in the signal ratio in the repeat runs, not every such curve was filed as active; the % refers to the signal ratio)
Chain of Glucocorticoid receptor (Homo sapiens) (P04150 whole entry, looked up): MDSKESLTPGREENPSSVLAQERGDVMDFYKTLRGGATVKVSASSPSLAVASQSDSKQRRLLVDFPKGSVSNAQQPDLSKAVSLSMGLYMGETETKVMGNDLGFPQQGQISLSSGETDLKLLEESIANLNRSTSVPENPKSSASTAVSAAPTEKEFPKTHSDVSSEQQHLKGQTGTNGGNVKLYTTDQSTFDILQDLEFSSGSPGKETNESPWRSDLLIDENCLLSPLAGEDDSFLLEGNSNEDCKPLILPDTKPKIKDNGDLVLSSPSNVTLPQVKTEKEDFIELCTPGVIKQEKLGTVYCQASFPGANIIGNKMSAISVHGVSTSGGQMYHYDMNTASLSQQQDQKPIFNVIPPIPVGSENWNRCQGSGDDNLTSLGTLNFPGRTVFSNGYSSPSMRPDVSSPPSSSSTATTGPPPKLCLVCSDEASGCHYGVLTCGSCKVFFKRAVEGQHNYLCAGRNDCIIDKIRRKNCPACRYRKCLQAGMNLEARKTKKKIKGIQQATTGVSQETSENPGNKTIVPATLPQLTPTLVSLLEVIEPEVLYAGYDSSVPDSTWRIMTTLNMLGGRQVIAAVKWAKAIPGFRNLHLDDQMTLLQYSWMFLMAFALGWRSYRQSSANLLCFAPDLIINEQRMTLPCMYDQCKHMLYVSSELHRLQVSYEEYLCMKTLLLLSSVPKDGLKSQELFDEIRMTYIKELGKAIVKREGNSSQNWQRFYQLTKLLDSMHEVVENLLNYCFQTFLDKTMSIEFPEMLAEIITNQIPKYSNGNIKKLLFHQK
In short: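 Inhibition of dexamethasone-driven (5 nM final) beta-lactamase expression was measured in GRE-reporter HeLa cells over 18 h at 37C. Fluorescence was read after 2 h with the B/G FRET substrate at room temperature.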

[20] = target: Glucocorticoid receptor (Homo sapiens) (UniProt P04150); assay: qHTS assay to identify small molecule agonists of the glucocorticoid receptor (GR) signaling pathway (AID 720691; active = well fitted activation curve with a large enough effect in the signal ratio in the repeat runs, not every such curve was filed as active; the % refers to the signal ratio)
In short: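 Agonist-mode qHTS in HeLa cells stably expressing a glucocorticoid-response-element beta-lactamase reporter. Fluorescence intensity read with FRET substrate (2 h, room temperature) after 18 h compound treatment at 37 C.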

| Structure (SMILES) | Potency [1] | Potency [2] | Potency [3] | Potency [4] | Potency [5] | Potency [6] | Potency [7] | outcome [8] | Potency [9] | Potency [10] | Potency [11] | Potency [12] | Potency [13] | Potency [14] | Potency [15] | Potency [16] | Potency [17] | Potency [18] | Potency [19] | Potency [20] |
| --- | --- | --- | --- | --- | --- | --- | --- | --- | --- | --- | --- | --- | --- | --- | --- | --- | --- | --- | --- | --- |
| CC(=O)Oc1ccc(C(c2ccc(OC(C)=O)cc2)c2ccccn2)cc1 | 944 nM (active) and 271 nM (active) | inactive | 668 nM (active) and 483 nM (active) | inactive | inactive | inactive | inactive | inactive | inactive | inactive | inactive | inactive | inactive | inactive | inactive |  |  |  |  |  |
| O=C(O)CCCCCCCCCCCC(=O)O | inactive | inactive | inactive | inactive | inactive | inactive | inactive | inactive | inactive | inactive | inactive | inactive | inactive | inactive | inactive | inactive | inactive | inactive |  |  |
| Clc1ccc(Sc2cc(Cl)c(Cl)cc2Cl)cc1 | inactive | inactive | inactive |  | inactive | inactive | inactive | inactive | inactive | inactive | inactive | inactive | inactive | inactive | inactive | 1.68 µM (active) and 864 nM (active) | inactive |  | inactive |  |
| O=S1(=O)CCCO1 | inactive | inactive | inactive | inactive | inactive | inactive | inactive | inactive | inactive | inactive | inactive | inactive | inactive | inactive | inactive |  | inactive | inactive | inactive |  |
| COC(=O)c1ccc(C)cc1 | inactive | inactive | inactive | inactive | inactive | inactive | inactive | inactive | inactive | inactive | inactive | inactive | inactive | inactive | inactive | inactive |  |  | inactive |  |
| Nc1ccc2c(O)cc(S(=O)(=O)O)cc2c1 | 4.86 µM (active) and 2.43 µM (active) | inactive | inactive |  | inactive | inactive | inactive | inactive | inactive | inactive | inactive | inactive | inactive | inactive |  |  |  |  |  |  |
| OC[C@@H](O)[C@@H](O[C@@H]1O[C@H](CO)[C@H](O)[C@H](O)[C@H]1O)[C@H](O)[C@@H](O)CO | inactive | inactive | inactive |  | inactive | inactive | inactive | inactive | inactive | inactive | inactive | inactive | inactive | inactive | inactive | inactive | inactive |  |  |  |
| CCCCCCCCCCCCO | inactive | inactive | inactive | inactive | inactive | inactive | inactive | inactive | inactive | inactive | inactive | inactive | inactive | inactive | inactive |  |  |  |  |  |
| Nc1cc(Cl)c(N)c(Cl)c1 | inactive | inactive | inactive | inactive | inactive | inactive | inactive | inactive | inactive | inactive | inactive | inactive | inactive | inactive | inactive |  | inactive | inactive | inactive |  |
| C=C[C@@]1(C)CC(=O)[C@]2(O)[C@@]3(C)[C@@H](O)CCC(C)(C)[C@@H]3[C@H](O)[C@H](OC(C)=O)[C@@]2(C)O1 | inactive | 266 nM (active) and 122 nM (active) | inactive |  | inactive | inactive | inactive | inactive | inactive | inactive | inactive | inactive | inactive | inactive | inactive |  | inactive | inactive |  | inactive |
| [O-]/[N+](=N\O)c1ccccc1 | inactive | inactive | inactive |  | inactive | inactive | inactive | inactive | inactive | inactive | inactive | inactive | inactive | inactive | inactive | inactive | inactive | inactive |  |  |
| O=C1CCc2ccccc2O1 | inactive | inactive | inactive |  | inactive | inactive | inactive | inactive | inactive | inactive | inactive | inactive | inactive | inactive | inactive |  |  |  | inactive |  |
| C1CN(SSN2CCOCC2)CCO1 | inactive | inactive | inactive | inactive | inactive | inactive | inactive | inactive | inactive | inactive | inactive | inactive | inactive | inactive | inactive |  | inactive | inactive |  |  |
| CCc1cccc2c3c([nH]c12)C(CC)(CC(=O)O)OCC3 (centres undefined) | inactive | inactive | inactive | inactive |  | inactive | inactive | inactive | inactive | inactive | inactive | inactive | inactive | inactive | inactive |  | inactive | inactive |  |  |
| CCC(Cc1c(I)cc(I)c(N)c1I)C(=O)O (centres undefined) | inactive | inactive | inactive | inactive | inactive | inactive | inactive | inactive | inactive | inactive | inactive | inactive | inactive | inactive | inactive | inactive |  |  |  |  |
| CC(C)(C)c1cccc(C(C)(C)C)c1O | inactive | inactive | inactive |  | inactive | inactive | inactive | inactive | inactive | inactive | inactive | inactive | inactive | inactive | inactive | 16.8 µM (active) and 15.4 µM (active) |  | inactive | inactive |  |
| c1ccc2cc3ccccc3cc2c1 | inactive | inactive | inactive |  | inactive | inactive | inactive | inactive | inactive | inactive | inactive | inactive | inactive | inactive | inactive |  |  | inactive | inactive | inactive |
